Source: PubChem BioAssay
Activity calls are given as the source filed them. Unless noted, the rule behind the calls is not given here.

What was measured:
[1] = A549 cell viability effects, profiling panel, calcein-AM fluorescence, 48 h, basal (AID 1162); conditions: higher = more signal; note: test concentration not given here
[2] = adipocyte viability effects, profiling panel, cell-based, 3T3-L1 adipocytes, calcein-AM fluorescence, 48 h, basal (AID 1163); conditions: 3T3-L1 adipocytes viability, higher = more signal; note: test concentration not given here
[3] = HepG2 cell viability effects, profiling panel, calcein-AM fluorescence, 48 h, basal (AID 1164); conditions: higher = more signal; note: test concentration not given here
[4] = MM1S cell viability effects, profiling panel, calcein-AM fluorescence, 48 h, basal (AID 1165); conditions: higher = more signal;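 note: viability of MM1S multiple myeloma cells under basal unstimulated conditions; test concentration not given here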
[5] = basal RPMI8226 viability, no added stimulus, profiling panel, cell-based, calcein-AM fluorescence, 48 h, PK04 Diversity Set (AID 1166); conditions: RPMI8226 myeloma viability, higher = more signal;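 note: cells grown under basal conditions without added stimulus; test concentration not given here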
[6] = basal HepG2 mitochondrial membrane potential changes, profiling panel, cell-based, JC-1 fluorescence, 24 h, 100 nL compound (AID 1167); conditions: higher = more signal; note: test concentration not given here
[7] = basal 3T3-L1 adipocyte mitochondrial potential changes, profiling panel, cell-based, JC-1 fluorescence, 3T3-L1 adipocytes, 24 h, 100 nL compound (AID 1168); conditions: JC-1 mitochondrial fluorescence, higher = more signal, called active from +8 up or from −8 down; note: test concentration not given here
[8] = basal RPMI8226 mitochondrial membrane potential changes, profiling panel, cell-based, JC-1 fluorescence, 24 h, 100 nL compound (AID 1169); conditions: RPMI8226 myeloma, JC-1 mitochondrial potential fluorescence, higher = more signal; note: test concentration not given here
[9] = basal MM1S mitochondrial membrane potential changes, profiling panel, cell-based, JC-1 fluorescence, 24 h, 100 nL compound (AID 1170); conditions: higher = more signal; note: test concentration not given here
[10] = A549 lung cancer cell viability effects, profiling panel, resazurin fluorescence, 24 h, PK04 Diversity Set (AID 1171); conditions: higher = more signal, called active from +8 up or from −8 down; note: test concentration not given here
[11] = HepG2 liver cancer cell viability effects, profiling panel, resazurin fluorescence, 24 h, PK04 Diversity Set (AID 1172); conditions: higher = more signal; note: test concentration not given here
[12] = basal S. cerevisiae growth modulation, no modifier, primary screen, OD600, strain BY4716, 24 h, basal condition (AID 1173); conditions: OD600, 24 h, higher = more signal, called active from +8 up or from −8 down
[13] = MM1S myeloma cell viability, profiling panel, resazurin fluorescence, basal, 24 h, PK04 Diversity Set (AID 1174); conditions: higher = more signal, called active from +8 up or from −8 down;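 note: MM1S multiple myeloma cell line; test concentration not given here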
[14] = molecular target: Dihydroorotate dehydrogenase (quinone), mitochondrial (Plasmodium falciparum (isolate 3D7)) (UniProt Q08210); assay: PfDHODH enzyme inhibitors, primary screen, biochemical, C-terminal His tag, absorbance 600 nm (AID 1175); conditions: DCIP absorbance 600 nm, higher = more signal, called active from +8 up or from −8 down;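 note: recombinant parasite enzyme with a five histidine tag at its C terminus; test concentration not given here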
Chain of Dihydroorotate dehydrogenase (quinone), mitochondrial (Plasmodium falciparum (isolate 3D7)) (Q08210 whole entry, looked up): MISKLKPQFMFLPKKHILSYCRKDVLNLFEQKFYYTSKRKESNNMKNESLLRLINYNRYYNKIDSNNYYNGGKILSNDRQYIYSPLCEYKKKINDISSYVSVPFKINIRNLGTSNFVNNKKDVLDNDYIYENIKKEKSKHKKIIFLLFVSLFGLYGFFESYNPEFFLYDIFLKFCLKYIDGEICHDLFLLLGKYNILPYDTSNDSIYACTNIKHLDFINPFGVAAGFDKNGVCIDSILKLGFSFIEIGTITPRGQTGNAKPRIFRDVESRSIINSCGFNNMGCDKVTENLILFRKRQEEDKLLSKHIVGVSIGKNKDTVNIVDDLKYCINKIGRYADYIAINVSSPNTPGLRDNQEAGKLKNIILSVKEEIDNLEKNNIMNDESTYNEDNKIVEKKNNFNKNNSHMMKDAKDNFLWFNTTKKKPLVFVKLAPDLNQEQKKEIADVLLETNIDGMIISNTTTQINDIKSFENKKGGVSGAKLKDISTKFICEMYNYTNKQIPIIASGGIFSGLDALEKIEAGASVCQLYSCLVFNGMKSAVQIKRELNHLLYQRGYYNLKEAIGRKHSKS

[15] = P. aeruginosa biofilm formation inhibitors, primary screen, strain PAO1, LB-PBS medium, absorbance 600 nm (AID 1176); note: test concentration not given here; conditions: P. aeruginosa PAO1 growth/biofilm, A600, 12 h; higher = more signal
[16] = S. cerevisiae RM11-1a growth modifiers, primary screen, strain RM11-1a, OD600, basal, 24 h (AID 1177); conditions: OD600, 24 h, higher = more signal, called active from +8 up or from −8 down;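 note: cultures grown under basal conditions with no added stressor; test concentration not given here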
[17] = E. coli acrAB mutant growth effects, primary screen, E. coli filamentation inducers, strain DRC39, OD650, 24 h (AID 1178); conditions: higher = more signal, called active from +8 up or from −8 down;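 note: growth measured as culture turbidity by optical density at 650 nm; test concentration not given here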
[18] = E. coli acrAB mutant growth effects, primary screen, E. coli filamentation inducers, strain DRC39, OD650, 48 h (AID 1179);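 note: screen aims at cell division blockers that make cells filament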; conditions: E. coli DRC39 delta-acrAB growth, higher = more signal, called active from +8 up or from −8 down
[19] = RPMI8226 myeloma cell viability, profiling panel, resazurin fluorescence, basal, 24 h, PK04 Diversity Set (AID 1180); conditions: higher = more signal;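 note: RPMI8826 multiple myeloma cell line at 5000 cells per well; test concentration not given here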
[20] = molecular target: E3 ubiquitin-protein ligase XIAP (Homo sapiens) (UniProt P98170); assay: XIAP binders, primary screen, biophysical, small-molecule microarray, fluorescence 635 nm (AID 1181); conditions: small-molecule microarray binding, higher = more signal;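 note: score merges 667 nm emission and signal to noise over triplicate slides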
Chain of E3 ubiquitin-protein ligase XIAP (Homo sapiens) (P98170 whole entry, looked up): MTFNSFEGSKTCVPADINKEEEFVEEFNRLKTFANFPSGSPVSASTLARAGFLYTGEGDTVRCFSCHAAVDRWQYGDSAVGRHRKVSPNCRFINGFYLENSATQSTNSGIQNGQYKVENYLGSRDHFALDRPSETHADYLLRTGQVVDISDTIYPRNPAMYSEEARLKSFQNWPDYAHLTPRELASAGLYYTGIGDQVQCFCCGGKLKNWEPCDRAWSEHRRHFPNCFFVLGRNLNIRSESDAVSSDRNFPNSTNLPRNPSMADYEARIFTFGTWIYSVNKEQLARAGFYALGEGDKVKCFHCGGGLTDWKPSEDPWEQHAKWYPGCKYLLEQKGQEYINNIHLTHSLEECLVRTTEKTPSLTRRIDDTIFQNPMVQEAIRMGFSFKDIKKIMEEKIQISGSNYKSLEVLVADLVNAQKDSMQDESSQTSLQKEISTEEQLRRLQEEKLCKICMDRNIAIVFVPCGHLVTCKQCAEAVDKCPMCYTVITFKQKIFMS

## COc1ccc([C@H]2C[C@H]3C(Br)=C[C@]2(OC)C(=O)[C@]32CO2)cc1
[1]
  z-score: -0.909
[2]
  z-score: -0.105
[3]
  z-score: -1.19
[4]
  z-score: -2.1
[5]
  z-score: -0.393
[6]
  z-score: -2.15
[7]
  z-score: -0.414 (inactive)
[8]
  z-score: -1.07
[9]
  z-score: -0.717
[10]
  z-score: 0.596 (inactive)
[11]
  z-score: 0.531
[12]
  z-score: -3.26 (inactive)
[13]
  z-score: -0.677 (inactive)
[14]
  composite z-score: -0.314 (inactive)
[15]
  z-score: 0.662 (inactive)
[16]
  z-score: -0.173 (inactive)
[17]
  z-score: 0.238 (inactive)
[18]
  z-score: 0.205 (inactive)
[19]
  z-score: -0.139
[20]
  composite z-score: -0.0599

## [N-]=[N+]=NCc1ccccc1C[C@]1(C(=O)N2CCCCC2)N=C(c2ccc(OCCCO)cc2)O[C@H]1c1ccccc1CN=[N+]=[N-]
[1]
  z-score: 0.0482
[2]
  z-score: 0.628
[3]
  z-score: -0.503
[4]
  z-score: -2.92
[5]
  z-score: -4.22
[6]
  z-score: 0.675
[7]
  z-score: -0.539 (inactive)
[8]
  z-score: -1.19
[9]
  z-score: -1.69
[10]
  z-score: -0.179 (inactive)
[11]
  z-score: -0.182
[12]
  z-score: 1.06 (inactive)
[13]
  z-score: -1.32 (inactive)
[14]
  composite z-score: -0.266 (inactive)
[15]
  z-score: 1.76 (inactive)
[16]
  z-score: 0.736 (inactive)
[17]
  z-score: 0.0687 (inactive)
[18]
  z-score: -0.352 (inactive)
[19]
  z-score: -2.22
[20]
  composite z-score: 0.377

## [N-]=[N+]=NCc1ccccc1C[C@@]1(C(=O)O)N=C(c2ccc(OCCCO)cc2)O[C@@H]1c1ccccc1N=[N+]=[N-]
[1]
  z-score: 0.593
[2]
  z-score: 0.0001
[3]
  z-score: 0.435
[4]
  z-score: -1.52
[5]
  z-score: -2.27
[6]
  z-score: -1.58
[7]
  z-score: 0.428 (inactive)
[8]
  z-score: -0.898
[9]
  z-score: -1.31
[10]
  z-score: -1.32 (inactive)
[11]
  z-score: 0.0549
[12]
  z-score: -1 (inactive)
[13]
  z-score: -1.47 (inactive)
[14]
  composite z-score: 0.313 (inactive)
[15]
  z-score: 0.755 (inactive)
[16]
  z-score: -0.268 (inactive)
[17]
  z-score: 0.604 (inactive)
[18]
  z-score: 0.331 (inactive)
[19]
  z-score: -0.876
[20]
  composite z-score: 0.0524

## COc1ccc(NN2C(C(O)c3cc(OC)c(OC)c(OC)c3)C=CC3C(=O)N(C4CCCCC4)C(=O)C32)cc1 (stereo not given)
[1]
  z-score: -0.753
[2]
  z-score: -1.42
[3]
  z-score: 1.17
[4]
  z-score: 0.651
[5]
  z-score: -0.177
[6]
  z-score: 0.861
[7]
  z-score: -0.569 (inactive)
[8]
  z-score: 0.00692
[9]
  z-score: -1.78
[10]
  z-score: 0.239 (inactive)
[11]
  z-score: -0.665
[12]
  z-score: -0.376 (inactive)
[13]
  z-score: -0.946 (inactive)
[14]
  composite z-score: -0.41 (inactive)
[15]
  z-score: 0.89 (inactive)
[16]
  z-score: 0.389 (inactive)
[17]
  z-score: -1.02 (inactive)
[18]
  z-score: 0.187 (inactive)
[19]
  z-score: -1.48
[20]
  composite z-score: 0.147

## NC(=O)NCC#Cc1ccc2c(c1)[C@]1(C(=O)N2)[C@H](C(N)=O)[C@H]2C(=O)O[C@H](c3ccccc3)[C@H](c3ccccc3)N2[C@@H]1c1ccccc1OCCO
[1]
  z-score: -1.23
[2]
  z-score: 0.634
[3]
  z-score: -0.945
[4]
  z-score: -0.211
[5]
  z-score: -0.186
[6]
  z-score: -1.01
[7]
  z-score: -0.287 (inactive)
[8]
  z-score: -1.05
[9]
  z-score: -0.386
[10]
  z-score: 0.79 (inactive)
[11]
  z-score: 0.979
[12]
  z-score: -0.275 (inactive)
[13]
  z-score: 0.369 (inactive)
[14]
  composite z-score: -0.793 (inactive)
[15]
  z-score: 0.75 (inactive)
[16]
  z-score: 0.785 (inactive)
[17]
  z-score: 0.285 (inactive)
[18]
  z-score: 0.0072 (inactive)
[19]
  z-score: 0.295
[20]
  composite z-score: 0.234

## C=C[C@H](OC)[C@@H](OC(=O)Nc1ccc(SC)cc1)c1ccc(O)c(F)c1
[1]
  z-score: 0.137
[2]
  z-score: 0.0047
[3]
  z-score: -0.14
[4]
  z-score: -0.913
[5]
  z-score: -1.07
[6]
  z-score: -2.33
[7]
  z-score: 3.02 (inactive)
[8]
  z-score: -1.09
[9]
  z-score: -0.75
[10]
  z-score: -0.538 (inactive)
[11]
  z-score: -0.0359
[12]
  z-score: -2.99 (inactive)
[13]
  z-score: 0.0545 (inactive)
[14]
  composite z-score: -2.05 (inactive)
[15]
  z-score: 1.88 (inactive)
[16]
  z-score: -0.703 (inactive)
[17]
  z-score: 0.543 (inactive)
[18]
  z-score: 0.519 (inactive)
[19]
  z-score: 0.035
[20]
  composite z-score: -0.192

## C=CCC(OC(C)=O)[C@@H]1[C@@H](N(Cc2cccc3ccccc23)C(=O)c2ccc(C)cc2)c2cc(OCCCO)ccc2N1C(=O)c1ccc(-c2ccccc2)cc1 (stereo not given in full)
[1]
  z-score: 1.1
[2]
  z-score: 0.719
[3]
  z-score: 1.47
[4]
  z-score: 1.07
[5]
  z-score: 0.783
[6]
  z-score: 3.02
[7]
  z-score: -0.0453 (inactive)
[8]
  z-score: 0.456
[9]
  z-score: -0.848
[10]
  z-score: 0.417 (inactive)
[11]
  z-score: 0.335
[12]
  z-score: -0.93 (inactive)
[13]
  z-score: 1.01 (inactive)
[14]
  composite z-score: -2 (inactive)
[15]
  z-score: -0.0178 (inactive)
[16]
  z-score: -1.51 (inactive)
[17]
  z-score: 0.611 (inactive)
[18]
  z-score: 0.861 (inactive)
[19]
  z-score: 0.734
[20]
  composite z-score: 0.146

## COCCOC(=O)N1C(=O)[C@@]2(c3cc(C#CCC(C(=O)OC)C(=O)OC)ccc31)[C@H](c1ccccc1OCCO)N1[C@H](c3ccccc3)[C@H](c3ccccc3)OC(=O)[C@H]1[C@@H]2C(=O)N1CCCCCCC1
[1]
  z-score: 0.579
[2]
  z-score: -0.219
[3]
  z-score: 0.779
[4]
  z-score: -0.895
[5]
  z-score: 0.103
[6]
  z-score: 0.335
[7]
  z-score: 2.19 (inactive)
[8]
  z-score: -0.641
[9]
  z-score: -1.34
[10]
  z-score: 0.719 (inactive)
[11]
  z-score: 1.16
[12]
  z-score: 1.29 (inactive)
[13]
  z-score: 0.883 (inactive)
[14]
  composite z-score: 0.243 (inactive)
[15]
  z-score: 1.48 (inactive)
[16]
  z-score: 2.14 (inactive)
[17]
  z-score: 0.189 (inactive)
[18]
  z-score: 0.364 (inactive)
[19]
  z-score: 1.58
[20]
  composite z-score: 0.361
